Experimental data published in publication PMC12820563, “FoxP3 forms a head-to-head dimer in vivo and stabilizes its multimerization on adjacent microsatellites”.
In all, about 16,000 sequences were measured (“rpm ratio (pull-down/input)”: median about 0.5, highest 2% from about 5.5 on). This is one part of a sample in which the highest values are shown more often than they occur.

The sequences below were run against T1, MBP-FoxP3dN (Mus musculus, UniProt Q99JB6 188-423) (assay: PD-seq (MBP pull-down with sequencing); 20 mM Tris-HCl pH 7.5, 100 mM NaCl, 1.5 mM MgCl2, 0.4 uM protein, 0.1 uM dsDNA library, 30 min, room temperature, amylose pull-down; high values mean tight binding). Settings: protein: recombinant; tags: His6-MBP; chain copies: 2; dsDNA, one strand shown.
T1 sequence: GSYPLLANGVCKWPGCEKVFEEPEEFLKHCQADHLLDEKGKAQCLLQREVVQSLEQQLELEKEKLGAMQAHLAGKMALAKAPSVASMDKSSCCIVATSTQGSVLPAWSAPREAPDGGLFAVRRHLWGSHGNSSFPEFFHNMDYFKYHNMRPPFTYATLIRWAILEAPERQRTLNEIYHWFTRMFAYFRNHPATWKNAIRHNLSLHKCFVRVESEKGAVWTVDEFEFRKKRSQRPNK
Summary of the method: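 In Tris pH 7.5 buffer with NaCl and MgCl2, 0.4 µM His6-MBP-tagged mouse FoxP3 or FoxP1 fragment lacking the N-terminus, from E. coli, met 0.1 µM Klenow-filled double-stranded degenerate DNA library for 30 min at room temperature. Three washes on amylose resin followed capture of the complexes, then proteinase K release of DNA, PCR barcoding and Illumina sequencing. Binding is taken as pooled-replicate reads-per-million enrichment of pull-down relative to input.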

| Sequence | binding signal |
| --- | --- |
| GATGATTGTTCTCCCAGCTGATGAATTTGCAAATTCGAGTAAACAAATTTTCCTAATCTTTCTGTTCAAGCGCCATCTAC | 0.496 RPM ratio (pull-down/input) |
| GATGATTGTTCTCCCAGCTGATGAATTGCCACACTCGAGTAAACAAATTTTCCTAATCTTTCTGTTCAAGCGCCATCTAC | 1.52 RPM ratio (pull-down/input) |
| GATGATTGTTCTCCCAGCTGATGAATTTGGTGCATCGAGTAAACAAATTTTCCTAATCTTTCTGTTCAAGCGCCATCTAC | 1.86 RPM ratio (pull-down/input) |
| GATGATTGTTCTCCCAGCTGATGAATTTTGCTGTTCGAGTAAACAAATTTTCCTAATCTTTCTGTTCAAGCGCCATCTAC | 5.2 RPM ratio (pull-down/input) |
| GATGATTGTTCTCCCAGCTGATGAATTCTGCGTCTCGAGTAAACAAATTTTCCTAATCTTTCTGTTCAAGCGCCATCTAC | 4.55 RPM ratio (pull-down/input) |
| GATGATTGTTCTCCCAGCTGATGAATTATACCCATCGAGTAAACAAATTTTCCTAATCTTTCTGTTCAAGCGCCATCTAC | 0.433 RPM ratio (pull-down/input) |
| GATGATTGTTCTCCCAGCTGATGAATTCTTGACCTCGAGTAAACAAATTTTCCTAATCTTTCTGTTCAAGCGCCATCTAC | 0.216 RPM ratio (pull-down/input) |
| GATGATTGTTCTCCCAGCTGATGAATTAGAGATCTCGAGTAAACAAATTTTCCTAATCTTTCTGTTCAAGCGCCATCTAC | 0.32 RPM ratio (pull-down/input) |
| GATGATTGTTCTCCCAGCTGATGAATTCATGATGTCGAGTAAACAAATTTTCCTAATCTTTCTGTTCAAGCGCCATCTAC | 0.987 RPM ratio (pull-down/input) |
| GATGATTGTTCTCCCAGCTGATGAATTTGCAGTATCGAGTAAACAAATTTTCCTAATCTTTCTGTTCAAGCGCCATCTAC | 1.49 RPM ratio (pull-down/input) |
| GATGATTGTTCTCCCAGCTGATGAATTCTGCATGTCGAGTAAACAAATTTTCCTAATCTTTCTGTTCAAGCGCCATCTAC | 5.95 RPM ratio (pull-down/input) |
| GATGATTGTTCTCCCAGCTGATGAATTATGCCTGTCGAGTAAACAAATTTTCCTAATCTTTCTGTTCAAGCGCCATCTAC | 5.87 RPM ratio (pull-down/input) |
| GATGATTGTTCTCCCAGCTGATGAATTTATACGTTCGAGTAAACAAATTTTCCTAATCTTTCTGTTCAAGCGCCATCTAC | 0.886 RPM ratio (pull-down/input) |
| GATGATTGTTCTCCCAGCTGATGAATTTGTGCCTTCGAGTAAACAAATTTTCCTAATCTTTCTGTTCAAGCGCCATCTAC | 4.02 RPM ratio (pull-down/input) |
| GATGATTGTTCTCCCAGCTGATGAATTGGGCAGCTCGAGTAAACAAATTTTCCTAATCTTTCTGTTCAAGCGCCATCTAC | 0.963 RPM ratio (pull-down/input) |
| GATGATTGTTCTCCCAGCTGATGAATTTGTAGCATCGAGTAAACAAATTTTCCTAATCTTTCTGTTCAAGCGCCATCTAC | 4.88 RPM ratio (pull-down/input) |
| GATGATTGTTCTCCCAGCTGATGAATTACTATTATCGAGTAAACAAATTTTCCTAATCTTTCTGTTCAAGCGCCATCTAC | 0.758 RPM ratio (pull-down/input) |
| GATGATTGTTCTCCCAGCTGATGAATTCGGTCATTCGAGTAAACAAATTTTCCTAATCTTTCTGTTCAAGCGCCATCTAC | 0.728 RPM ratio (pull-down/input) |
| GATGATTGTTCTCCCAGCTGATGAATTTGTCACTTCGAGTAAACAAATTTTCCTAATCTTTCTGTTCAAGCGCCATCTAC | 5.39 RPM ratio (pull-down/input) |
| GATGATTGTTCTCCCAGCTGATGAATTGTTGTTTTCGAGTAAACAAATTTTCCTAATCTTTCTGTTCAAGCGCCATCTAC | 7.89 RPM ratio (pull-down/input) |
| GATGATTGTTCTCCCAGCTGATGAATTTTTTGTCTCGAGTAAACAAATTTTCCTAATCTTTCTGTTCAAGCGCCATCTAC | 0.367 RPM ratio (pull-down/input) |

| Sequence | binding signal |
| --- | --- |
| GATGATTGTTCTCCCAGCTGATGAATTATTCAACTCGAGTAAACAAATTTTCCTAATCTTTCTGTTCAAGCGCCATCTAC | 0.381 RPM ratio (pull-down/input) |
| GATGATTGTTCTCCCAGCTGATGAATTGCATTCGTCGAGTAAACAAATTTTCCTAATCTTTCTGTTCAAGCGCCATCTAC | 3.88 RPM ratio (pull-down/input) |
| GATGATTGTTCTCCCAGCTGATGAATTCGTTTTTTCGAGTAAACAAATTTTCCTAATCTTTCTGTTCAAGCGCCATCTAC | 2.58 RPM ratio (pull-down/input) |
| GATGATTGTTCTCCCAGCTGATGAATTCTGTTTGTCGAGTAAACAAATTTTCCTAATCTTTCTGTTCAAGCGCCATCTAC | 6.99 RPM ratio (pull-down/input) |
| GATGATTGTTCTCCCAGCTGATGAATTTGTGTATTCGAGTAAACAAATTTTCCTAATCTTTCTGTTCAAGCGCCATCTAC | 6.95 RPM ratio (pull-down/input) |
| GATGATTGTTCTCCCAGCTGATGAATTTGACGAGTCGAGTAAACAAATTTTCCTAATCTTTCTGTTCAAGCGCCATCTAC | 0.235 RPM ratio (pull-down/input) |
| GATGATTGTTCTCCCAGCTGATGAATTGATCTAATCGAGTAAACAAATTTTCCTAATCTTTCTGTTCAAGCGCCATCTAC | 0.356 RPM ratio (pull-down/input) |
| GATGATTGTTCTCCCAGCTGATGAATTTTTTGAATCGAGTAAACAAATTTTCCTAATCTTTCTGTTCAAGCGCCATCTAC | 0.229 RPM ratio (pull-down/input) |
| GATGATTGTTCTCCCAGCTGATGAATTGGGGGCATCGAGTAAACAAATTTTCCTAATCTTTCTGTTCAAGCGCCATCTAC | 0.87 RPM ratio (pull-down/input) |
| GATGATTGTTCTCCCAGCTGATGAATTGAATTGATCGAGTAAACAAATTTTCCTAATCTTTCTGTTCAAGCGCCATCTAC | 0.917 RPM ratio (pull-down/input) |
| GATGATTGTTCTCCCAGCTGATGAATTGCAGCCTTCGAGTAAACAAATTTTCCTAATCTTTCTGTTCAAGCGCCATCTAC | 2.83 RPM ratio (pull-down/input) |
| GATGATTGTTCTCCCAGCTGATGAATTTGCAAACTCGAGTAAACAAATTTTCCTAATCTTTCTGTTCAAGCGCCATCTAC | 0.673 RPM ratio (pull-down/input) |
| GATGATTGTTCTCCCAGCTGATGAATTTGCCATTTCGAGTAAACAAATTTTCCTAATCTTTCTGTTCAAGCGCCATCTAC | 2.91 RPM ratio (pull-down/input) |
| GATGATTGTTCTCCCAGCTGATGAATTTGTATCCTCGAGTAAACAAATTTTCCTAATCTTTCTGTTCAAGCGCCATCTAC | 5.4 RPM ratio (pull-down/input) |
| GATGATTGTTCTCCCAGCTGATGAATTTGCATTTTCGAGTAAACAAATTTTCCTAATCTTTCTGTTCAAGCGCCATCTAC | 5.38 RPM ratio (pull-down/input) |
| GATGATTGTTCTCCCAGCTGATGAATTTCATAGTTCGAGTAAACAAATTTTCCTAATCTTTCTGTTCAAGCGCCATCTAC | 0.583 RPM ratio (pull-down/input) |
| GATGATTGTTCTCCCAGCTGATGAATTTTCTTGCTCGAGTAAACAAATTTTCCTAATCTTTCTGTTCAAGCGCCATCTAC | 0.298 RPM ratio (pull-down/input) |
| GATGATTGTTCTCCCAGCTGATGAATTTTACGCCTCGAGTAAACAAATTTTCCTAATCTTTCTGTTCAAGCGCCATCTAC | 0.506 RPM ratio (pull-down/input) |
| GATGATTGTTCTCCCAGCTGATGAATTCTGTTTATCGAGTAAACAAATTTTCCTAATCTTTCTGTTCAAGCGCCATCTAC | 7.92 RPM ratio (pull-down/input) |
| GATGATTGTTCTCCCAGCTGATGAATTCTAGCTGTCGAGTAAACAAATTTTCCTAATCTTTCTGTTCAAGCGCCATCTAC | 0.392 RPM ratio (pull-down/input) |
